According to PubChem BioAssay AID1345085 (National Center for Advancing Translational Sciences (NCATS), 2018):
Records with an inconclusive call do not appear. Calls of active or inactive are those of the source. Calls come from the whole dose curve; as a rule, active = well fitted cell-killing curve with a large enough effect; inconclusive = small, poorly fitted or top-dose-only effect, or effect the other way; inactive = no such curve, though single readings can be large or run the other way.

These compounds were tested on Es-2 (assay: Confirmatory qHTS for gynecologic anti-cancer compounds from libraries of approved drugs and bioactive compounds). Conditions: gynecologic cancer cell panel viability, ATPlite luminescence, 48 h; series mostly up to 57.6 µM.
Outline: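 Seeding 1,000 cells per well preceded overnight (16 h) attachment, after which 48 h drug treatment across 57.5 uM–0.977 nM (11 points) was applied. Remaining cellular ATP, detected by ATPlite luminescence, defined IC50.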
Note: nearly all actives have a fitted effect of over 55% in size.
Potency is the fitted concentration of half-maximal effect.

| SMILES | Potency |
| --- | --- |
| CCC1C(=O)N(C)c2cnc(Nc3ccc(C(=O)NC4CCN(C)CC4)cc3OC)nc2N1C1CCCC1 (stereo unspecified) | 0.0611 µM (active) |
| COC(C)(C)CCn1nc(Nc2c(C)cccc2C)c2cnc(Nc3ccc(OCCN4CCCC4)c(F)c3)nc21 | inactive |
| COc1cc2ncnc(Nc3ccc(F)c(Cl)c3)c2cc1OCCCN1CCOCC1 | inactive |
| O=C(/C=C/c1cccc(S(=O)(=O)Nc2ccccc2)c1)NO | 2.98 µM (active) |
| Nc1ncn([C@@H]2O[C@H](CO)[C@@H](O)[C@H]2O)c(=O)n1 | 12.2 µM (active) |
| Cc1cc(C2CCCCC2)n(O)c(=O)c1 | 9.94 µM (active) |
| CCCCc1oc2ccccc2c1C(=O)c1cc(I)c(OCCN(CC)CC)c(I)c1 | 70.8 µM (active) |
| O=C(c1ccc(F)c(F)c1Nc1ccc(I)cc1F)N1CC(O)([C@@H]2CCCCN2)C1 | 17.2 µM (active) |
| CCCCN(CCCC)C(=O)CN1C[C@H](c2ccc3c(c2)OCO3)[C@@H](C(=O)O)[C@@H]1c1ccc(OC)cc1 | inactive |
| Oc1cn2c(n1)Nc1ccc(Cl)c(Cl)c1C2 | inactive |
| O=C(NOC[C@H](O)CO)c1ccc(F)c(F)c1Nc1ccc(I)cc1F | 0.344 µM (active) |
| CC(C)C[C@H](NC(=O)[C@@H](NC(=O)c1cccc(-c2ccccc2)n1)[C@@H](C)O)B(O)O | 0.0685 µM (active) |
| CC1=C(/C=C/C(C)=C/C=C/C(C)=C/C(=O)Nc2ccc(O)cc2)C(C)(C)CCC1 | 27.3 µM (active) |
| COC(C(=O)N1Cc2[nH]nc(NC(=O)c3ccc(N4CCN(C)CC4)cc3)c2C1)c1ccccc1 (stereo unspecified) | inactive |
| FC(F)(F)c1ccc(/C=C/c2nc(COc3ccc(CCCCn4ccnn4)cc3)co2)cc1 | 24.3 µM (active) |
| CCN(CC)CCOc1ccc(/C(=C(\Cl)c2ccccc2)c2ccccc2)cc1 | 398 µM (active) |
| Cn1c(=O)c(-c2c(Cl)cccc2Cl)cc2cnc(Nc3cccc(C(=O)O)c3)nc21 | 2.73 µM (active) |
| Cc1ccc(C(=O)Nc2cccc(C(F)(F)F)c2)cc1-c1ccc2nc(NCCN3CCOCC3)ncc2c1 | 5.44 µM (active) |

| SMILES | Potency |
| --- | --- |
| O=c1c2ccccc2nc2n1CCc1c-2[nH]c2ccccc12 | inactive |
| CN(C)CCC(CSc1ccccc1)Nc1ccc(S(=O)(=O)NC(=O)c2ccc(N3CCN(Cc4ccccc4-c4ccc(Cl)cc4)CC3)cc2)cc1[N+](=O)[O-] (stereo unspecified) | 4.85 µM (active) |
| CC1(C)[C@@H](O)CC[C@]2(C)[C@H]3C(=O)C=C4[C@@H]5C[C@@](C)(C(=O)O)CC[C@]5(C)CC[C@@]4(C)[C@]3(C)CC[C@@H]12 | inactive |
| CCC1=CC2CN(C1)Cc1c([nH]c3ccccc13)[C@@](C(=O)OC)(c1cc3c(cc1OC)N(C)[C@H]1[C@@](O)(C(=O)OC)[C@H](OC(C)=O)[C@]4(CC)C=CCN5CC[C@]31[C@@H]54)C2 (stereo partly specified) | 0.376 µM (active) |
| COc1cc2c(c(OC)c1OC)-c1ccc(OC)c(=O)cc1[C@@H](NC(C)=O)CC2 | 0.0708 µM (active) |
| CN(C)/N=N/c1nc[nH]c1C(N)=O | inactive |
| Nc1ccn([C@@H]2O[C@H](CO)[C@@H](O)C2(F)F)c(=O)n1 | 0.0306 µM (active) |
| CCc1c2c(nc3ccc(OC(=O)N4CCC(N5CCCCC5)CC4)cc13)-c1cc3c(c(=O)n1C2)COC(=O)[C@]3(O)CC | 12.2 µM (active) |
| CCCCc1nc2cc(/C=C/C(=O)NO)ccc2n1CCN(CC)CC | 1.09 µM (active) |
| CCS(=O)(=O)N1CCN(c2ccc(Nc3ncc(C(N)=O)c(NC4CC4)n3)cc2)CC1 | inactive |
| CCCCN(CCCC)CC(O)c1cc(Cl)cc2c1-c1ccc(Cl)cc1/C2=C/c1ccc(Cl)cc1 (stereo unspecified) | inactive |
| Cc1cc(C(C)Nc2ccccc2C(=O)O)c2nc(N3CCOCC3)cc(=O)n2c1 (stereo unspecified) | inactive |
| CNC1CCC(N(Cc2cccc(-c3ccncc3)c2)C(=O)c2sc3ccccc3c2Cl)CC1 (stereo unspecified) | 24.3 µM (active) |
| CN1CCN(Cc2ccc(NC(=O)Nc3ccc(Oc4cc(NC(=O)C5CC5)ncn4)cc3)cc2C(F)(F)F)CC1 | 0.544 µM (active) |
| CC(C)C[C@H](NC(=O)[C@H](Cc1ccccc1)NC(=O)c1cnccn1)B(O)O | 0.0611 µM (active) |
| O=c1cc(CN2CCOCC2)occ1OCCCCCSc1ccnc2cc(C(F)(F)F)ccc12 | inactive |
| CNc1nccc(-c2cccnc2Oc2cc(C(=O)Nc3cccc(C(F)(F)F)c3)ccc2C)n1 | 6.11 µM (active) |
| COc1cc2c(Oc3ccc(-c4cnc(Nc5ccc(F)cc5)n(C)c4=O)cc3F)ccnc2cc1OCCCN1CCOCC1 | inactive |
